± gives the standard deviation of the averaged measurements. Whole data set: some 33,000 sequences, median “E-score (dimensionless, -0.5 to 0.5)” near -0.049, cut for the highest 2% near 0.37. This excerpt belongs to a sample that is enriched for the highest values.
What follows are sequences tested on T1, PmTbr T-box DNA-binding domain (GST fusion) (assay: PBM E-score of 8-mer (E-score (dimensionless, -0.5 to 0.5)); Tbr is Tbrain of the sea star Patiria miniata (Pm) or the sea urchin Strongylocentrotus purpuratus (Sp); higher = stronger binding preference). Conditions: the construct has about 5 more residues each side.
T1 sequence: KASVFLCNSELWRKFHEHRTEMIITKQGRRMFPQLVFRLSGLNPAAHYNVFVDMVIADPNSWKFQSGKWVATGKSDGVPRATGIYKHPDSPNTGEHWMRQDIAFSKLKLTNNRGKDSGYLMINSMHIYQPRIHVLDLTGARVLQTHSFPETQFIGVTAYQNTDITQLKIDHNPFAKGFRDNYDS
Procedure: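 Universal protein-binding microarray (Agilent AMADID 016060, 60-bp probes with a 35-bp variable region) incubated with 200 nM GST-fused Patiria miniata Tbr T-box DNA-binding domain (residues 272-466) in PBS pH 7.5. Scored for every ungapped 8-mer (given with its reverse complement) by the Universal PBM Analysis Suite as E-score (modified Wilcoxon-Mann-Whitney enrichment, range -0.5 to 0.5; >0.45 counts as bound) and Z-score of median probe intensity. Two replicate arrays (datasets 1 and 2).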
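Further: 200 nM protein in PBS on universal arrays averaged over duplicate arrays.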

ATTCTGAG and CCGGCTGC are within error of each other in “PBM E-score of 8-mer” value: -0.131 ± 0.012 for the first, -0.125 ± 0.1 for the second.

Compared with CGCGCGAA, TGCGCGAA is lower in “PBM E-score of 8-mer” value: 0.3963 ± 0.00041 for the first, 0.307 ± 0.017 for the second.

First: GGCGCGAC
Second: CGCGCGAG
The “PBM E-score of 8-mer” value of the first is higher: 0.377 ± 0.025 for the first, 0.27 ± 0.023 for the second.

ATCGCGAC and AGCGCGAC are within error of each other in “PBM E-score of 8-mer” value: 0.26 ± 0.021 for the first, 0.242 ± 0.003 for the second.

Going from CTCGCGAC to CGCGCGAC, the “PBM E-score of 8-mer” value falls from 0.326 ± 0.0051 to 0.291 ± 0.025.

Compared with GTCGCGAC, ATAGGGGG is lower in “PBM E-score of 8-mer” value: 0.385 ± 0.0054 for the first, -0.0469 ± 0.086 for the second.

CATCAAAC and AAGGGGCC are within error of each other in “PBM E-score of 8-mer” value: -0.0906 ± 0.034 for the first, -0.0989 ± 0.015 for the second.

Compared with GCATGTAA, CACCTTCA is higher in “PBM E-score of 8-mer” value: -0.124 ± 0.0041 for the first, 0.436 ± 0.0071 for the second.

Compared with AACCTTCC, CACCTTCG is higher in “PBM E-score of 8-mer” value: -0.196 ± 0.038 for the first, 0.431 ± 0.02 for the second.

CCCCTTCG and AACCTTCG are within error of each other in “PBM E-score of 8-mer” value: -0.126 ± 0.029 for the first, -0.135 ± 0.0027 for the second.

GACCTTCA and AACCTTCA are within error of each other in “PBM E-score of 8-mer” value: -0.0991 ± 0.0084 for the first, -0.149 ± 0.083 for the second.

Going from GACCTTCC to CACCTTCC, the “PBM E-score of 8-mer” value rises from 0.0338 ± 0.01 to 0.4461 ± 0.0012.

Compared with AGATCGTA, ACTCCTCG is higher in “PBM E-score of 8-mer” value: 0.0776 ± 0.06 for the first, 0.219 ± 0.032 for the second.

Compared with ACCTAAGT, TAGGTCGA is lower in “PBM E-score of 8-mer” value: 0.0966 ± 0.0054 for the first, -0.111 ± 0.085 for the second.

Compared with GGGCGCAA, ACTTGGAA is lower in “PBM E-score of 8-mer” value: 0.0355 ± 0.036 for the first, -0.1519 ± 0.00037 for the second.

Going from CCTCCACA to CGCTTGAA, the “PBM E-score of 8-mer” value falls from 0.233 ± 0.021 to -0.191 ± 0.056.

CCATTAAC and CCTGTTGA are within error of each other in “PBM E-score of 8-mer” value: 0.0966 ± 0.0036 for the first, 0.091 ± 0.045 for the second.

Going from CTCTTGAA to AGACAGAG, the “PBM E-score of 8-mer” value rises from -0.374 ± 0.012 to -0.139 ± 0.052.

Going from ATCACCTC to GTCACCGA, the “PBM E-score of 8-mer” value falls from 0.4197 ± 0.00045 to 0.127 ± 0.041.

First: ATCACCAC
Second: CTCACCGC
The “PBM E-score of 8-mer” value of the first is higher: 0.15 ± 0.0054 for the first, 0.055 ± 0.076 for the second.

GTCACCCA and CTCACCAC are within error of each other in “PBM E-score of 8-mer” value: 0.259 ± 0.056 for the first, 0.209 ± 0.054 for the second.

Compared with ATCACCCC, CTCACCTC is higher in “PBM E-score of 8-mer” value: 0.289 ± 0.028 for the first, 0.449 ± 0.009 for the second.

Compared with ATCACCGG, ATCACCTG is higher in “PBM E-score of 8-mer” value: -0.319 ± 0.02 for the first, 0.379 ± 0.019 for the second.

Going from GTCACCTA to ATCACCAG, the “PBM E-score of 8-mer” value falls from 0.4173 ± 0.0026 to -0.0506 ± 0.043.

Going from AAAGACTC to AAGGGGGG, the “PBM E-score of 8-mer” value falls from -0.156 ± 0.018 to -0.444 ± 0.023.

Compared with CGCACTAG, ATGCTGCC is lower in “PBM E-score of 8-mer” value: 0.167 ± 0.021 for the first, -0.293 ± 0.037 for the second.

First: ACCCACGG
Second: CATGCGAA
The “PBM E-score of 8-mer” value of the first is lower: -0.132 ± 0.022 for the first, 0.108 ± 0.046 for the second.

Going from ATCACCCA to CTTACCTA, the “PBM E-score of 8-mer” value falls from 0.276 ± 0.021 to -0.153 ± 0.059.

Going from ATCACCAA to ATCACCTA, the “PBM E-score of 8-mer” value rises from 0.17 ± 0.016 to 0.392 ± 0.022.

First: CTCACCGA
Second: CTCACCTA
The “PBM E-score of 8-mer” value of the first is lower: 0.00965 ± 0.039 for the first, 0.4081 ± 0.0035 for the second.

Going from CTAGCGTA to ATGGTTAC, the “PBM E-score of 8-mer” value falls from 0.0249 ± 0.015 to -0.265 ± 0.029.

ATTGGCGA and ATTAGCAA are within error of each other in “PBM E-score of 8-mer” value: 0.156 ± 0.027 for the first, 0.12 ± 0.092 for the second.

ATTAGCAC and CTTAGCAC are within error of each other in “PBM E-score of 8-mer” value: 0.417 ± 0.016 for the first, 0.4 ± 0.0047 for the second.

Compared with CATAGCAC, ATTAGCAG is lower in “PBM E-score of 8-mer” value: 0.306 ± 0.029 for the first, 0.129 ± 0.045 for the second.

First: CTTAGCAA
Second: AGAAGGGC
The “PBM E-score of 8-mer” value of the first is higher: 0.0581 ± 0.031 for the first, -0.11 ± 0.013 for the second.

First: CTTGCTCA
Second: CTCGCACA
The “PBM E-score of 8-mer” value of the first is lower: 0.0359 ± 0.0032 for the first, 0.375 ± 0.0071 for the second.

First: ATCGCGCC
Second: ATCGCACC
The “PBM E-score of 8-mer” value of the first is lower: 0.368 ± 0.016 for the first, 0.4642 ± 0.0032 for the second.

Compared with ATCGCACG, CTCGCATC is lower in “PBM E-score of 8-mer” value: 0.34 ± 0.023 for the first, 0.176 ± 0.033 for the second.

First: ATCGCACA
Second: GTCGCACA
The “PBM E-score of 8-mer” value of the first is lower: 0.3241 ± 0.00047 for the first, 0.353 ± 0.025 for the second.

Compared with CTCGCGCA, CTCGCACC is higher in “PBM E-score of 8-mer” value: 0.191 ± 0.024 for the first, 0.4721 ± 0.0042 for the second.

First: CTCGCGCC
Second: CCCGCACC
The “PBM E-score of 8-mer” value of the first is higher: 0.401 ± 0.013 for the first, 0.3 ± 0.031 for the second.

Going from CTCGCAGA to CGAAGAGC, the “PBM E-score of 8-mer” value falls from 0.00155 ± 0.054 to -0.116 ± 0.044.

CAGCACAG and CGGGGTTA are within error of each other in “PBM E-score of 8-mer” value: -0.0973 ± 0.029 for the first, -0.195 ± 0.071 for the second.

Going from GGCATGAA to CTCTAAGA, the “PBM E-score of 8-mer” value falls from -0.0787 ± 0.006 to -0.271 ± 0.053.

First: CTTTTACA
Second: AGCTTAGC
The “PBM E-score of 8-mer” value of the first is higher: 0.169 ± 0.025 for the first, -0.0359 ± 0.0015 for the second.

TATGATGA and AGTCAAAG are within error of each other in “PBM E-score of 8-mer” value: -0.156 ± 0.037 for the first, -0.132 ± 0.081 for the second.

Going from GAGAGATA to CCACATTA, the “PBM E-score of 8-mer” value rises from -0.0805 ± 0.045 to 0.126 ± 0.0023.

First: CTAACACA
Second: CTTACACA
The “PBM E-score of 8-mer” value of the first is higher: 0.374 ± 0.035 for the first, 0.277 ± 0.012 for the second.

First: ATAACACA
Second: ATAACACC
The “PBM E-score of 8-mer” value of the first is lower: 0.3597 ± 0.0034 for the first, 0.465 ± 0.0066 for the second.

Compared with CTAACATC, ATAACACG is higher in “PBM E-score of 8-mer” value: -0.1377 ± 0.00032 for the first, 0.325 ± 0.05 for the second.

First: CTTACACC
Second: GTAACACA
The “PBM E-score of 8-mer” value of the first is higher: 0.395 ± 0.013 for the first, 0.3374 ± 0.0018 for the second.

First: ATTACACC
Second: CTAACACC
The “PBM E-score of 8-mer” value of the first is lower: 0.349 ± 0.0023 for the first, 0.4751 ± 0.004 for the second.

First: ATAACATC
Second: CGAACACC
The “PBM E-score of 8-mer” value of the first is lower: -0.101 ± 0.065 for the first, 0.3416 ± 0.0028 for the second.

AGACCCCT and AAACCCGG are within error of each other in “PBM E-score of 8-mer” value: -0.245 ± 0.086 for the first, -0.207 ± 0.0074 for the second.

Going from GTCCCCTA to AAATTAGC, the “PBM E-score of 8-mer” value rises from -0.175 ± 0.076 to 0.24 ± 0.01.

Source: the supplement of paper PMC4166925
